Laboratory results from PubChem BioAssay (NCATS).
Records with an inconclusive call do not appear. A call without a number means that no potency is given here. Activity calls are given as the source filed them. Calls follow the shape of the dose curve; as a rule, active = well fitted inhibition curve with a large enough effect; inconclusive = small, poorly fitted or top-dose-only effect; inactive = flat fitted curve, though single readings scatter.

Columns and labels:
[1] = target: Glutathione peroxidase 1 (Homo sapiens) (UniProt P07203); experiment: Primary qHTS Assay for Inhibitors of Recombinant Selenoprotein Glutathione Peroxidase 1 (GPX1) (AID 1845191)
Method in brief: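 Recombinant GPX1 (10 nM final) was preincubated with compound for 30 min at room temperature, then reacted with 1 mM GSH, 0.5 mM CHP, 0.5 mM NADPH and 100 nM glutathione reductase; NADPH fluorescence (340/450 nm) was read at 0 and 15 min.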

[2] = target: Phospholipid hydroperoxide glutathione peroxidase GPX4 (Homo sapiens) (UniProt P36969); experiment: Primary qHTS Assay for Inhibitors of Recombinant Selenoprotein Glutathione Peroxidase 4 (GPX4) (AID 1845192)
Method in brief: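 GR-coupled readout: 100 nM GR, 1 mM GSH, 0.5 mM NADPH; NADPH fluorescence (ex 340/em 450 nm) read at t=0 and after 15 min RT. GPX4 200 nM, preincubated 30 min with compound; substrate 0.5 mM CHP.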
Also: nearly all actives have a fitted effect of over 65% in size.

Sequence of Phospholipid hydroperoxide glutathione peroxidase GPX4 (Homo sapiens) (P36969 whole entry, looked up): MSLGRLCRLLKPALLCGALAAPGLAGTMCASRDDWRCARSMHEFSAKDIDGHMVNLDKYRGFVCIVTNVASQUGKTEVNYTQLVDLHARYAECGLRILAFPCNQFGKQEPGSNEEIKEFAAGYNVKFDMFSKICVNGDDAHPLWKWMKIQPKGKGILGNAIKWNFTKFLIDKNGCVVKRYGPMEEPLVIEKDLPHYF
Sequence of Glutathione peroxidase 1 (Homo sapiens) (P07203 whole entry, looked up): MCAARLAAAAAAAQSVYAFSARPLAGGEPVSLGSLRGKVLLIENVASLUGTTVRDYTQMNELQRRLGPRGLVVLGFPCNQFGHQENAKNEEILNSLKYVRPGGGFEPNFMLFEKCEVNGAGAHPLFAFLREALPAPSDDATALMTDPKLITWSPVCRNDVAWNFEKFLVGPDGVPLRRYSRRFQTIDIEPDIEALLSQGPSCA

| Structure (SMILES) | Potency [1] | Potency [2] |
| --- | --- | --- |
| Cc1ccc(Nc2c(F)cccc2Cl)c(CC(=O)O)c1 | inactive | inactive |
| Cc1ccnc(NS(=O)(=O)c2ccc(N)cc2)n1 | inactive | inactive |
| Cc1c(C(C)C)c(=O)n(-c2ccccc2)n1C | inactive | inactive |
| COc1c(C)c2c(c(O)c1C/C=C(\C)CCC(=O)O)C(=O)OC2 | inactive | inactive |
| CCOc1ccc(Cc2nccc3cc(OCC)c(OCC)cc23)cc1OCC | inactive | inactive |
| CC(=O)OCC(=O)[C@@]1(OC(C)=O)[C@@H](C)C[C@H]2[C@@H]3C[C@H](F)C4=CC(=O)C=C[C@]4(C)[C@@]3(F)[C@@H](O)C[C@@]21C | inactive | inactive |
| CCN1CCCC1=O | inactive | inactive |
| C[C@@H]1C[C@H]2[C@@H]3CCC4=CC(=O)C=C[C@]4(C)[C@@]3(F)[C@@H](O)C[C@]2(C)[C@H]1C(=O)CO | inactive | inactive |
| CN1CCN(CCCN2c3ccccc3Sc3ccc(S(=O)(=O)N(C)C)cc32)CC1 | inactive | inactive |
| N[C@@H](CCC(=O)N[C@@H](CS)C(=O)NCC(=O)O)C(=O)O | inactive | inactive |
| CN1CCC[C@@H]1c1cccnc1 | inactive | inactive |
| CN1CCCC(CC2c3ccccc3Sc3ccccc32)C1 (configuration not stated) | inactive | inactive |
| CCCSS/C(CCO)=C(\C)N(C=O)Cc1cnc(C)nc1N | inactive | inactive |
| Cc1ccc(C(=O)C(C)CN2CCCCC2)cc1 (configuration not stated) | inactive | inactive |
| OCc1ccccc1O | inactive | inactive |
| CC1(C)OC[C@@H](COC(=O)CCc2ccc(OC[C@@H](O)CNCCNC(=O)N3CCOCC3)cc2)O1 | inactive | inactive |
